Activity calls are given as the source filed them. A call without a number means that no potency is given here. The call rests on the fitted dose curve; in most records, active means well fitted activation curve with a large enough effect in the repeat runs; inconclusive means weak or mixed curves; inactive means flat fitted curve, though single readings scatter.
Test: A CellTox Green Cytotoxicity Assay to monitor cytotoxicity in HEK293 cells - 0 hour (AID 1224869); further: nearly all actives have a fitted effect of over 50% in size
Details: CellTox Green fluorescence; series mostly up to 76.8 µM
From the text: National Center for Advancing Translational Sciences [NCATS]
NIH Chemical Genomics Center [NCGC]
U.S. Environmental Protection Agency [EPA]
National Institutes of Environmental Health Sciences [NIEHS]
National Toxicology Program [NTP]
Cell-based models are critical for drug discovery. Determining the natural cytotoxic effects resulting from test compounds is an essential research activity. A CellTox Green Cytotoxicity Assay to monitor cytotoxicity in real time of continues cell culture during 40 hours of the compound treatment was used to screen Tox21 10K library compounds in Hek293 cells. CellTox Green Cytotoxicity Assay is a nonlytic, homogeneous, biofluorescent method to measure cytotoxicity in cell culture after experimental manipulation. The assay system uses a proprietary asymmetric cyanine dye that is excluded from viable cells but preferentially stains the dead cell's DNA. […] Viable cells produce no appreciable increases in fluorescence. Therefore, the fluorescence signal produced by the binding interaction with dead cell DNA is proportional to cytotoxicity.
The mixture of Hek293 cell suspension and reagents were dispensed at 600cells/6 ul/well in 1536-well tissue culture treated black solid bottom plates using a Multidrop dispenser. After the assay plates were incubated at a 37 C/5% CO2 incubator for 5 hours, 23 nL of compounds dissolved in DMSO, positive and negative controls was transferred to the assay plate by a pintool work station. The plates were incubated at 37 C for 40 hours. The fluorescence intensity were measured at 0h, 8h, 16h, 24h, 32h and 40h time points using ViewLux plate reader during compound treatment.

Row | SMILES | Potency
1 | COc1ccc2c(c1OC)CN1CCc3cc4c(cc3C1C2)OCO4 (stereo not given) | inactive
2 | CCOC(=O)/C=C(C)/C=C/C[C@@H](C)CCCC(C)C | inactive
3 | CNC(=O)Oc1c(C(C)(C)C)cc(C)cc1C(C)(C)C | inactive
4 | Cc1ncc(CNC(=O)N(CCCl)N=O)c(N)n1 | inactive
5 | CC(C)CC#N | inactive
6 | Cc1coc2c1CCC(C)C2 (stereo not given) | inactive
7 | C=CCC1=C(C)[C@@H](OC(=O)[C@@H]2[C@@H](C=C(C)C)C2(C)C)CC1=O | inactive
8 | COCC(=O)N(c1c(C)cccc1C)N1CCOC1=O | inactive
9 | CCOP(=S)(OCC)Oc1nc(Cl)n(C(C)C)n1 | inactive
10 | ClC(Br)Br | inactive
11 | CCOP(=S)(OCC)Oc1cc(-c2ccccc2)on1 | inactive
12 | Cc1nc(N)nc(N)n1 | inactive
13 | CCCSP(=S)(OCC)Oc1ccc(Cl)cc1Cl (stereo not given) | inactive
14 | Nc1n[nH]c(N)n1 | inactive
15 | CCC(=O)C(CCN(C)C)(c1ccccc1)c1ccccc1 | inactive
16 | CCC(C)(C)c1cc(-n2nc3ccccc3n2)c(O)c(C(C)(C)CC)c1 | inactive
17 | COC(=O)c1c(C(F)F)nc(C(F)(F)F)c(C2=NCCS2)c1CC(C)C | inactive
18 | Nc1cc(Cl)ccc1O | inactive
19 | C=C(C)[C@@H]1CC=C(C=O)CC1 | inactive
20 | CCCSP(=O)(OCC)Oc1ccc(Br)cc1Cl (stereo not given) | inactive

Row | SMILES | Potency
21 | CSc1nc(N=[N+]=[N-])nc(NC(C)C)n1 | inactive
22 | CCOP(=S)(OCC)SCSP(=S)(OCC)OCC | inactive
23 | CC(COc1ccc(Oc2ccccc2)cc1)Oc1ccccn1 (stereo not given) | inactive
24 | O=C(CCN1CC1)OCC(CO)(COC(=O)CCN1CC1)COC(=O)CCN1CC1 | inactive
25 | O=C1OC(c2ccc(O)c(S(=O)(=O)O)c2)(c2ccc(O)c(S(=O)(=O)O)c2)c2c(Br)c(Br)c(Br)c(Br)c21 | inactive
26 | CCN(CC)C(C)C(=O)c1ccccc1 (stereo not given) | inactive
27 | O=[N+]([O-])c1cccc2c([N+](=O)[O-])cccc12 | inactive
28 | COc1cc(OC)nc(NC(=O)NS(=O)(=O)c2ncccc2OCC(F)(F)F)n1 | inactive
29 | CCC(=O)c1ccccc1 | inactive
30 | CC1CCC(=O)O1 (stereo not given) | inactive
31 | CNC(=O)O/N=C(\C)SC | inactive
32 | COC(=O)C(c1ccccc1)C1CCCCN1 (stereo not given) | inactive
33 | CCOP(=S)(Oc1cnc(C(C)(C)C)nc1)OC(C)C (stereo not given) | inactive
34 | COC(=O)C1=CCCN(C)C1 | inactive
35 | COc1cc(OC)nc(Oc2cccc(Oc3nc(OC)cc(OC)n3)c2C(=O)O)n1 | inactive
36 | CC1=NNC(=O)N(/N=C/c2cccnc2)C1 | inactive
37 | Clc1ccccc1N1CCNCC1 | inactive
38 | CNCC(=O)c1ccc(O)c(O)c1 | inactive
39 | COP(=S)(OC)Oc1c(Cl)cc(C)cc1Cl | inactive
40 | N#CCCC#N | inactive

Source: PubChem BioAssay (Tox21)
